# Reference: PubChem BioAssay (NCATS)
# “And” between values parts separate entries of the source, which are not always exact repeats. Equal entries are not always repeated. A number with no mark means an inactive call. Results filed as inconclusive are left out. Where a call stands in place of a potency, no number is given. The source made the active and inactive calls. Unless noted, calls follow the shape of the dose curve; as a rule, active = well fitted curve in the direction sought with a large enough effect; inconclusive = small, poorly fitted or top-dose-only effect, or another doubt; inactive = no such curve, though single readings can be large; an effect the other way counts as inactive or inconclusive.
# Experiments:
# [1] = target: Beta-2 adrenergic receptor (Homo sapiens) (UniProt P07550); assay: qHTS validation assay of beta-arrestin-biased ligands of beta2-adrenergic receptor (AID 485366)
# Outline: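 Tango cells (recombinant beta2-AR with recombinant beta-arrestin; recruitment releases tTA driving luciferase) were treated with compounds titrated up to 46 microM for 18 hr at 37 degrees C. Luminescence gave %Activity, and concentration-response curves were curve-classified.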
# [2] = target: ATP-dependent 6-phosphofructokinase (Trypanosoma brucei brucei) (UniProt O15648); assay: qHTS Validation Assay to Find Inhibitors of T. brucei phosphofructokinase (AID 485368); also: potency is read from the fitted curve at half-maximal effect
# Outline: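 Compounds (up to 57 uM, titration series) were pinned into substrate buffer, then 1.25 nM PFK added; after 45 min at room temperature, ADP product was quantified by ADP-Glo luminescence and concentration-response curves fitted.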
# [3] = Quantitative high throughput screen for delayed death inhibitors of the malarial parasite plastid, 96 hour incubation (AID 488745); also: nearly all actives have a fitted effect of over 70% in size; also: potency is read from the fitted curve at half-maximal effect
# Outline: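 Luciferase-expressing P. falciparum in erythrocytes (2% hematocrit, 0.1% parasitemia) incubated with compound for 96 h at 37 C, 5% CO2, in RPMI 1640 with 0.5% Albumax. Growth inhibition read as decreased luminescence.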
# [4] = Quantitative high throughput screen for delayed death inhibitors of the malarial parasite plastid, 48 hour incubation (AID 488752); also: nearly all actives have a fitted effect of over 65% in size; also: potency is read from the fitted curve at half-maximal effect
# Outline: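 Erythrocytes infected with firefly luciferase-expressing P. falciparum (2% hematocrit, 0.1% parasitemia) cultured with compound for 48 h at 37 C, 5% CO2, in RPMI 1640/0.5% Albumax. Growth inhibition read as loss of luminescence.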
# [5] = target: Thioredoxin reductase 1, cytoplasmic (Rattus norvegicus) (UniProt O89049); assay: qHTS Assay for Substrates of Mammalian Selenoprotein Thioredoxin Reductase 1 (TrxR1) (AID 488772);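 also: NADPH fluorescence in the first read after selenite addition and not the 8 min delta; series mostly up to about 57 µM; a drop in NADPH fluorescence below the no-compound background marks a TrxR1 substrate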
# Outline: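 Quantitative HTS in Tris-HCl buffer at pH 7.5 with EDTA and Tween-20, using rat TrxR1, 400 uM NADPH and 400 uM selenite (final). A fall in initial NADPH fluorescence relative to background marked substrate behaviour.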
# [6] = target: Thioredoxin reductase 1, cytoplasmic (Rattus norvegicus) (UniProt O89049); assay: qHTS Assay for Inhibitors of Mammalian Selenoprotein Thioredoxin Reductase 1 (TrxR1) (AID 488773); details: Potency: inhibition;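 also: drop in NADPH fluorescence over an 8 min run after selenite addition; series mostly up to about 57 µM; nearly all actives have a fitted effect of over 40% in size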
# Outline: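 Steps: enzyme (90 nM) plus NADPH (400 uM final), 5 min at ~22 deg C; compound added, 15 min; selenite (400 uM final) added; fluorescence followed for 8 min. Concentration-response curves derived from the normalized delta values.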
# [7] = target: Flap endonuclease 1 (Homo sapiens) (UniProt P39748); assay: qHTS Validation Assay for the Inhibitors of Human Flap endonuclease 1 (FEN1) (AID 488816); also: potency is read from the fitted curve at half-maximal effect
# Outline: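 FEN1, dispensed as a 10 nM reagent, was preincubated with pin-transferred compounds for 15 min at room temperature before substrate was added (50 nM final). Plates were read at 0 and 15 min, and a four-parameter Hill equation was fitted to the concentration-response data.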
# [8] = target: M-phase phosphoprotein 8 (Homo sapiens) (UniProt Q99549); assay: qHTS Validation Assay for Inhibitors for MPP8 Chromodomain Interactions with Methylated Histone Tails (AID 488949); also: nearly all actives have a fitted effect of over 55% in size; also: potency is read from the fitted curve at half-maximal effect
# Outline: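 AlphaScreen read-out: streptavidin donor and nickel chelate acceptor beads (final 10 ug/mL), 30 min in the dark at RT. Complex of 50 nM MPP8 and 50 nM b-H3(1-18)K9me3 peptide had been exposed to compounds for 30 min beforehand.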
# [9] = target: Methanococcus maripaludis chaperonin (MmCpn) (UniProt Q6LX38); assay: High-Throughput Screening for Modulators of Cytosolic Chaperonin Activity: MmCpn Primary Screen (AID 488978);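 also: 50 nM MmCpn enzyme hydrolysing 30 µM ATP at 37 °C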
# Outline: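 ADP formation read by HTRF Transcreener, 665/590 nm emission after 320 nm excitation. Enzyme: archaeal chaperonin at 50 nM final; substrate ATP 30 uM final; 10 min, 37C, after 5 min compound preincubation at RT.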
# [10] = target: Transient receptor potential cation channel subfamily V member 1 (Homo sapiens) (UniProt Q8NER1); assay: HTS Assay for Compounds that Act as Enhancers of the Vanilloid Receptor 1 (AID 488979)
# Outline: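 TRPV1-expressing cells loaded with Fluo-8 calcium dye; compounds added and calcium influx read kinetically for 3 min (agonist phase), then capsaicin at EC20 added and read 2 min more for enhancement. Fluorescence ex 480/em 520 nm.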
# [11] = target: Thyrotropin receptor (Homo sapiens) (UniProt P16473); assay: qHTS Assay for Antagonists of the Thyroid Stimulating Hormone Receptor (AID 488980); also: series mostly up to about 58 µM
# Outline: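 TSHR-HEK293 cells; 70 uM RO 20-1724 PDE inhibitor; compound + EC80 TSH (4 nM final); anti-cAMP cryptate antibody/cAMP-d2 in lysis buffer, 30 min RT; HTRF 665/620 nm read.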
# [12] = target: D(1A) dopamine receptor (Homo sapiens) (UniProt P21728); assay: HTS Assay for Allosteric Agonists of the Human D1 Dopamine Receptor: Primary Screen for Agonists (AID 488981); also: potency is read from the fitted curve at half-maximal effect
# Outline: (§1)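 Tetracycline-induced HEK293 T-REx cells force-coupled to calcium signalling were incubated overnight at 30 C and dye-loaded at room temperature. Calcium flux over 180 s after compound addition flagged agonists; a further 180 s read after EC20 dopamine flagged potentiators.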
# [13] = target: D(1A) dopamine receptor (Homo sapiens) (UniProt P21728); assay: HTS Assay for Allosteric Agonists of the Human D1 Dopamine Receptor: Primary Screen for Antagonists (AID 488983);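 also: calcium flux response to an EC80 dopamine challenge measured with no-wash dye; nearly all actives have a fitted effect of over 65% in size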; also: potency is read from the fitted curve at half-maximal effect
# Outline: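 Tetracycline-induced HEK293 T-REx D1 line, force-coupled to calcium flux, read with no-wash calcium dye. Compound added after 10 s baseline, read 180 s for agonism, then EC80 dopamine added and read a further 180 s.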
# [14] = Validation screen for small molecules that induce genotoxicity in human embryonic kidney (HEK293T) cells expressing luciferase-tagged ELG1 (AID 493106)
# Outline: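 HEK293T cells expressing luciferase-tagged ELG1, 2,000 cells/well, exposed to compound 16 hr at 37 °C, 5% CO2. Luciferase read after ONE-Glo, 30 min at room temperature; increased signal indicates genetic stress.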
# [15] = target: ATPase family AAA domain-containing protein 5 (Homo sapiens) (UniProt Q96QE3); assay: Validation screen for small molecules that inhibit ELG1-dependent DNA repair in human embryonic kidney (HEK293T) cells expressing luciferase-tagged ELG1 (AID 493107);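 also: cells co-treated with the DNA-damaging agent 5-fluorouridine alongside compound; series mostly up to about 46 µM; inhibitors lower the ELG1-luciferase luminescence signal; nearly all actives have a fitted effect of over 70% in size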
# Outline: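 HEK293T cells expressing luciferase-tagged ELG1, 2,000 per well, treated with 5-fluorouridine plus compound for 16 h at 37 C. ONE-Glo luminescence after 30 min at room temperature reports ELG1 reporter level.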
# [16] = target: Thyrotropin-releasing hormone receptor (Homo sapiens) (UniProt P34981); assay: qHTS for Small Molecule Agonists and Allosteric Enhancers of Human TRH Receptor: Validation Screen for Agonists (AID 493127;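 active = calcium activation more than 3 SD above the typical response in the agonist read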); details: TRH receptor agonist cell assay; at 2 µM; hits give high values
# Outline: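 TRHR cells loaded with fluo-8 calcium dye; FDSS kinetic fluorescence (Ex 480/Em 530) read at 1 s/cycle after 23 nL compound addition. Agonist-mode calcium response recorded before the 10 nM TRH (EC20) addition.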
# [17] = target: Chromobox protein homolog 1 (Homo sapiens) (UniProt P83916); assay: qHTS Validation Assay for Inhibitors of HP1-beta Chromodomain Interactions with Methylated Histone Tails (AID 488953); also: nearly all actives have a fitted effect of over 50% in size; also: potency is read from the fitted curve at half-maximal effect
# Outline: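 HP1-beta (50 nM) preformed 30 min with biotinylated H3(1-18)K9me3 peptide (50 nM) in PBS pH 7.4, 0.01% Tween-20. Compounds added for 30 min at room temperature. Complex disruption read by AlphaScreen with streptavidin donor/nickel chelate acceptor beads (10 ug/mL each).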
# [18] = target: D(1A) dopamine receptor (Homo sapiens) (UniProt P21728); assay: HTS Assay for Allosteric Agonists of the Human D1 Dopamine Receptor: Primary Screen for Potentiators (AID 488982); also: potency is read from the fitted curve at half-maximal effect
# Outline: as §1
# Transient receptor potential cation channel subfamily V member 1 (Homo sapiens), sequence (Q8NER1 whole entry, looked up): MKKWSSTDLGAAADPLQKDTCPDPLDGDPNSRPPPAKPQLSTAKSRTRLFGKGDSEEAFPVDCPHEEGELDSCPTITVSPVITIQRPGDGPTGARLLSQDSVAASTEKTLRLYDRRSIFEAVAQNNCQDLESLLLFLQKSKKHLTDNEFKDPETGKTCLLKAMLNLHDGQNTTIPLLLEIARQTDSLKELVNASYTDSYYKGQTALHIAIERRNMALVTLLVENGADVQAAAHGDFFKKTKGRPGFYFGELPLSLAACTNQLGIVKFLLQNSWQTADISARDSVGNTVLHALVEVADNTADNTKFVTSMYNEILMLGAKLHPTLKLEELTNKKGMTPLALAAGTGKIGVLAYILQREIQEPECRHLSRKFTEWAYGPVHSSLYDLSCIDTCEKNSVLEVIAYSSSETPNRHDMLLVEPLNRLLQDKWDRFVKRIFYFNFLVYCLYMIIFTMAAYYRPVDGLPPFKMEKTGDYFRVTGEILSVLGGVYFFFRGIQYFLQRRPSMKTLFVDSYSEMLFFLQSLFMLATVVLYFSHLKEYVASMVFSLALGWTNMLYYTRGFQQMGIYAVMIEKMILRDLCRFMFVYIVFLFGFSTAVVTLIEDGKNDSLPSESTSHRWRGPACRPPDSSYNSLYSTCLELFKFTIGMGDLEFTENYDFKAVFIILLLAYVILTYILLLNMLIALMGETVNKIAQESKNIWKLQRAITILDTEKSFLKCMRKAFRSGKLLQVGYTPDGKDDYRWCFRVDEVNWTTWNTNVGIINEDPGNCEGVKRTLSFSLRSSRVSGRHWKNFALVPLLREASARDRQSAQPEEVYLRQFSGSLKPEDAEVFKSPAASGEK
# ATP-dependent 6-phosphofructokinase (Trypanosoma brucei brucei), sequence (O15648 whole entry, looked up): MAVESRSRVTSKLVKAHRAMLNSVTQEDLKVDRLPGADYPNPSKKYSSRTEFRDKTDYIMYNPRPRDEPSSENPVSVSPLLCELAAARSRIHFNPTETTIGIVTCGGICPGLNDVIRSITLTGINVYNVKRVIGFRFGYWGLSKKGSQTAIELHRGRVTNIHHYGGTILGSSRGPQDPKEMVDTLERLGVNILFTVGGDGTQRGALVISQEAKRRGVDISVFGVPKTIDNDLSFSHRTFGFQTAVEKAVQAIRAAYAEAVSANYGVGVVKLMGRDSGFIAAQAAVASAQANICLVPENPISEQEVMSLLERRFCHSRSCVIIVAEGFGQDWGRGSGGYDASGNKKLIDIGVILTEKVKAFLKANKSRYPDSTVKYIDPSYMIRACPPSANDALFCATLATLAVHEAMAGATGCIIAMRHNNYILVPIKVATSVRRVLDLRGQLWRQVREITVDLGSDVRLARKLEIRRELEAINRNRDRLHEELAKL
# Thioredoxin reductase 1, cytoplasmic (Rattus norvegicus), sequence (O89049 whole entry, looked up): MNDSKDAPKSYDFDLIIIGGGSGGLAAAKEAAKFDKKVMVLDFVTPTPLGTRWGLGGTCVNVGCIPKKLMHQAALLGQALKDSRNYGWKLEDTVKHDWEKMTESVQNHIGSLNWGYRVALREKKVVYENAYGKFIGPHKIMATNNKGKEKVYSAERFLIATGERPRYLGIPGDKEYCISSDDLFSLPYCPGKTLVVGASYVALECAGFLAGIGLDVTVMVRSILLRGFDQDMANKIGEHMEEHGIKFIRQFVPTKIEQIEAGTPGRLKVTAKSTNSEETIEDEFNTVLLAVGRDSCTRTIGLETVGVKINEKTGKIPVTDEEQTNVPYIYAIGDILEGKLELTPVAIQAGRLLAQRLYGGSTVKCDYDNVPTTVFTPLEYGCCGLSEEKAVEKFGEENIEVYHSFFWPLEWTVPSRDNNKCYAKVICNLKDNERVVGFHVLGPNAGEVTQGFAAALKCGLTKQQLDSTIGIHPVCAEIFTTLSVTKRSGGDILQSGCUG
# D(1A) dopamine receptor (Homo sapiens), sequence (P21728 whole entry, looked up): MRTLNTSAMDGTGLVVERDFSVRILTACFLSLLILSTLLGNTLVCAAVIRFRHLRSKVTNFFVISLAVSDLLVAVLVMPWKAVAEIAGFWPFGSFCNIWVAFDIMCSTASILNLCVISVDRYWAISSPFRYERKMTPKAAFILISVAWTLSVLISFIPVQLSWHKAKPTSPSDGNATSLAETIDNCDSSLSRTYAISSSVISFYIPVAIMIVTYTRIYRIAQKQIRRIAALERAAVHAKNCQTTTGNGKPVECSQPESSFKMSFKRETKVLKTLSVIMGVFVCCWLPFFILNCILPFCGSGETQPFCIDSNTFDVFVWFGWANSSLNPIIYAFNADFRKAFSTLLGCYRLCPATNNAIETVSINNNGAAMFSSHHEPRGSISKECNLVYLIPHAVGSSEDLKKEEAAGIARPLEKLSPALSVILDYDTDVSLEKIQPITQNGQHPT
# ATPase family AAA domain-containing protein 5 (Homo sapiens), sequence (Q96QE3 whole entry, looked up, the tested form may be a part): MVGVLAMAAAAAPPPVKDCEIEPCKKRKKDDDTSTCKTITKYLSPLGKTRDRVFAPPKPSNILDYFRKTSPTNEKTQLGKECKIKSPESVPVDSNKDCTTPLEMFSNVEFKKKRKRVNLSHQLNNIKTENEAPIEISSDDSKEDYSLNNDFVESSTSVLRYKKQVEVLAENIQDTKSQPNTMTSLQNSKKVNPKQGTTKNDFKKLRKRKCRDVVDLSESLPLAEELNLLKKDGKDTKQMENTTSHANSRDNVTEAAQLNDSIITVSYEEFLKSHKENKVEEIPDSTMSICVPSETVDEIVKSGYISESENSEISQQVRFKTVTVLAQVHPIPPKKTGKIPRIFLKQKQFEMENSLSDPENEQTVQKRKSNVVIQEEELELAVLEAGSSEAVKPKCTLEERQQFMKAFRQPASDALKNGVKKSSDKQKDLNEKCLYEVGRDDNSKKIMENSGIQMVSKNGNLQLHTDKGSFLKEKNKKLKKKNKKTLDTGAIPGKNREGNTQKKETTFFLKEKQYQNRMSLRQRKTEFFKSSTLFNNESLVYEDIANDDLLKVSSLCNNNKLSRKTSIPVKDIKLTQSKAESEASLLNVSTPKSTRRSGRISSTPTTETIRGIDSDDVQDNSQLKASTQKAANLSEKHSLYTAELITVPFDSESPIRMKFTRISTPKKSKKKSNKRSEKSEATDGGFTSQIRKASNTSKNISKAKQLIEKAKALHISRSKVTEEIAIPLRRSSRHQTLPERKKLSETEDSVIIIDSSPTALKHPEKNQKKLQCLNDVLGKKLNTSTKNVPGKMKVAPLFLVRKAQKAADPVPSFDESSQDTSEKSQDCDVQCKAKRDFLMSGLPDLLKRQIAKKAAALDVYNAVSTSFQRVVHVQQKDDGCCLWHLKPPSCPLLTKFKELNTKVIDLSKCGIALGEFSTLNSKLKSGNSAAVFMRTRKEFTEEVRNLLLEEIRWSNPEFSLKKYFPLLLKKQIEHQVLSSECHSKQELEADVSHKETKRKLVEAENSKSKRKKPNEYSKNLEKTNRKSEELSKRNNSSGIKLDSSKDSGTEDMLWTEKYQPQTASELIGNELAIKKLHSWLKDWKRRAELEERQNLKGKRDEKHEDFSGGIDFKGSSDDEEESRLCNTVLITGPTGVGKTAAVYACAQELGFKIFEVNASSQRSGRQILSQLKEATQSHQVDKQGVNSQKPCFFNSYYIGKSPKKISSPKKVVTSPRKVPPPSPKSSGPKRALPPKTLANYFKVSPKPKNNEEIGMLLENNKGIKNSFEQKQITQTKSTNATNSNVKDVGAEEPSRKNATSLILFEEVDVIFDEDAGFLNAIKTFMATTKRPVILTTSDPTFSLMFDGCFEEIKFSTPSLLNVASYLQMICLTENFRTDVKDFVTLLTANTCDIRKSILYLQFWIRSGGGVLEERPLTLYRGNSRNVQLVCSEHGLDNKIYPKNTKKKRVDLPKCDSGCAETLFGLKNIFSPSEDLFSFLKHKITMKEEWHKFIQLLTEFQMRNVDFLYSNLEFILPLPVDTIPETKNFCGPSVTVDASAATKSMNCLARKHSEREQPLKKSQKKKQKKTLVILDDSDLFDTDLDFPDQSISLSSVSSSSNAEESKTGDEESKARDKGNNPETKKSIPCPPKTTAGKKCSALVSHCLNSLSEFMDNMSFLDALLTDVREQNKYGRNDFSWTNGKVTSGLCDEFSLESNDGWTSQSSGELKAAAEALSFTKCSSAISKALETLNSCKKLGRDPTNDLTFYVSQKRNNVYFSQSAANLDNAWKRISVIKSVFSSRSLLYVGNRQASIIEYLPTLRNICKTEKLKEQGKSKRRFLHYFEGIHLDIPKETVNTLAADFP
# M-phase phosphoprotein 8 (Homo sapiens), sequence (Q99549 whole entry, looked up): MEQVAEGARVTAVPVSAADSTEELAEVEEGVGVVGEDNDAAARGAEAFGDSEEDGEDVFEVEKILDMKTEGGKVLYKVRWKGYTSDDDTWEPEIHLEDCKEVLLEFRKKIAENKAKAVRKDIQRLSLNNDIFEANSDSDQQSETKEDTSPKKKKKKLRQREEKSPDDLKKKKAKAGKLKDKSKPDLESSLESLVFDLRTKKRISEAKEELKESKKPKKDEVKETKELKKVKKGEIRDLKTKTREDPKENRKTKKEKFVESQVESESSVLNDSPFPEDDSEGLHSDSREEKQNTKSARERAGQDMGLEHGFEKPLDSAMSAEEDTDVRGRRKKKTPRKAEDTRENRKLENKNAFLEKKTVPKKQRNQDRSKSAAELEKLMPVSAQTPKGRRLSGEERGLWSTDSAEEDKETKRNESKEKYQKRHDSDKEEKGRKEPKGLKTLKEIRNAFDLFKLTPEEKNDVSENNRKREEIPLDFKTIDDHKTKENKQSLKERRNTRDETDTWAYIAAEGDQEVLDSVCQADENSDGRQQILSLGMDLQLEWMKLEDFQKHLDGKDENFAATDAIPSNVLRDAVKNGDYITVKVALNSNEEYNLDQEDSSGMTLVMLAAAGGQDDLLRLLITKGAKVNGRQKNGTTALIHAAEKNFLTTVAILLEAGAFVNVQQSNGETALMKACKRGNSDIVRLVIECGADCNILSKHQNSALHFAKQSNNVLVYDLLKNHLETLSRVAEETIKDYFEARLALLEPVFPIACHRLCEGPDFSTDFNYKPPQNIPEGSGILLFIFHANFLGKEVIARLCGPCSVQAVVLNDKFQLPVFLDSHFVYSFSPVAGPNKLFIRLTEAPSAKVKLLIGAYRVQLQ
SMILES,outcome [1],Potency [2],Potency [3],Potency [4],outcome [5],Potency [6],Potency [7],Potency [8],outcome [9],outcome [10],outcome [11],Potency [12],Potency [13],Potency [14],Potency [15],activation [16],Potency [17],Potency [18]
O=C(O)/C=C/c1cnc[nH]1,inactive,inactive,inactive,inactive,inactive,inactive,inactive,inactive,inactive,inactive,inactive,inactive,inactive,inactive,inactive,-0.125%,,
Nc1nc2ccc(Cl)cc2c2nc(-c3ccco3)nn12,inactive,inactive,inactive,inactive,inactive,,,,inactive,inactive,inactive,inactive,,,,0.25%,inactive,
Cn1c(=O)c2c(nc(/C=C/c3cccc(Cl)c3)n2C)n(C)c1=O,inactive,inactive,inactive,inactive,inactive,inactive,,inactive,inactive,,inactive,inactive,inactive,inactive,inactive,-2.88%,inactive,inactive
O=c1onc2n1-c1cc(Br)ccc1OC2,inactive,inactive,inactive,inactive,inactive,inactive,inactive,inactive,inactive,inactive,inactive,inactive,inactive,,inactive,1.75%,,inactive
CCCN(CCc1ccccc1)C1CCc2c(O)cccc2C1 (stereo not drawn),inactive,inactive,3.29 µM (active),3.29 µM (active),inactive,inactive,inactive,inactive,inactive,,inactive,inactive,,inactive,inactive,,inactive,inactive
CC(=O)N[C@@H](Cc1c[nH]c2ccccc12)C(=O)OCc1cc(C(F)(F)F)cc(C(F)(F)F)c1,inactive,inactive,inactive,inactive,inactive,inactive,inactive,inactive,inactive,inactive,inactive,inactive,inactive,inactive,inactive,2.62%,,inactive
CC(=O)NCCc1c[nH]c2ccc(O)cc12,inactive,inactive,inactive,,inactive,inactive,inactive,inactive,inactive,inactive,inactive,inactive,inactive,inactive,inactive,1.31%,inactive,inactive
COc1cc(/C=C(\C#N)C(=O)c2ccc(O)c(O)c2)cc(I)c1O,inactive,6.01 µM (active),inactive,inactive,inactive,,0.844 µM (active),8.91 µM (active) and 8.44 µM (active),inactive,,inactive,14.1 µM (active),inactive,inactive,inactive,53.1% (active),10 µM (active),3.66 µM (active)
CC(=O)C(C)=O,inactive,inactive,inactive,inactive,inactive,inactive,,inactive,inactive,inactive,inactive,inactive,,,inactive,,,inactive
CCCn1c(=O)c2[nH]c(-c3ccc(S(=O)(=O)O)cc3)nc2n(CCC)c1=O,inactive,inactive,inactive,inactive,inactive,inactive,inactive,inactive,inactive,,inactive,inactive,inactive,,inactive,0.688%,inactive,inactive
CCCc1c(OCCCOc2ccc(OCC(=O)O)cc2)ccc(C(C)=O)c1O,inactive,inactive,inactive,inactive,inactive,inactive,,inactive,inactive,inactive,inactive,inactive,,inactive,inactive,,inactive,inactive
N#CC(C#N)=C(N)/C(C#N)=C/c1ccc(O)cc1,inactive,inactive,inactive,inactive,inactive,,inactive,inactive,inactive,,inactive,inactive,inactive,inactive,inactive,,,inactive
O=C(OCCN1CCOCC1)C1(c2ccccc2)CCCCC1,inactive,inactive,inactive,,inactive,inactive,inactive,inactive,inactive,inactive,inactive,inactive,inactive,inactive,inactive,-4.62%,inactive,inactive
CCCCC[C@H](CC(=O)NO)C(=O)N[C@H](C(=O)N1CCC[C@H]1CO)C(C)C,inactive,inactive,1.17 µM (active),2.94 µM (active),inactive,inactive,inactive,inactive,inactive,,inactive,inactive,inactive,,,-2.88%,inactive,inactive
CN1CCC2(CCN3CCc4c(oc5ccccc45)C3C2)N(C)C1=O (stereo not drawn),inactive,inactive,inactive,inactive,inactive,inactive,,inactive,inactive,inactive,inactive,inactive,10 µM (active),inactive,inactive,0.25%,inactive,inactive
COC(=O)C(C)(N)Cc1ccc(O)cc1 (stereo not drawn),inactive,inactive,inactive,inactive,inactive,inactive,inactive,inactive,inactive,inactive,inactive,inactive,,inactive,inactive,0.125%,,inactive
Cc1nc(N=Nc2cc(S(=O)(=O)O)c3cc([N+](=O)[O-])cc(S(=O)(=O)O)c3c2)c(COP(=O)(O)O)c(C=O)c1O,inactive,7.57 µM (active),inactive,inactive,inactive,,23.8 µM (active),10 µM (active),inactive,inactive,inactive,inactive,inactive,,inactive,0.25%,28.2 µM (active),inactive
